Reference: PubChem BioAssay (NCATS)
Results filed as inconclusive are left out. Activity calls are given as the source filed them.

Experiment: qHTS for identification of novel therapeutic agents for treatment of microphthalmiaassociated transcription factor (MiT) renal cell carcinoma (RCC) (AID 1963991)
Details: CellTiter-Glo, 48 h; for Potency: active = Z-AUC below -0.8 in all three lines; for z-score: stronger effect = lower value
Description: PI: Marston Linehan Ph.D.
Urologic Oncology Branch, Center for Cancer Research (CCR)
National Cancer Institute (NCI), National Institute of Health (NIH), Bethesda, Maryland
MiT-Renal Cell Carcinoma (RCC) is characterized by genomic translocations involving microphthalmia-associated transcription factor (MiT) family members TFE3, TFEB, or MITF. MiT-RCC represents a specific subtype of sporadic RCC that is predominantly seen in young patients and can present with heterogeneous histological features making diagnosis challenging. Moreover, the disease biology of this aggressive cancer is poorly understood and there is no accepted standard of care therapy for patients with advanced disease. Tumor-derived cell lines have been established from human TFE3-RCC providing useful models for preclinical studies. TFE3-RCC tumor derived cell lines and their tissues of origin were characterized by IHC and gene expression analyses. An unbiased high-throughput drug screen was performed to identify novel therapeutic agents for treatment of MiT-RCC. Potential therapeutic candidates were validated in in vitro and in vivo preclinical studies. Mechanistic assays were conducted to confirm the on-target effects of drugs. The results of a high-throughput small molecule drug screen utilizing three TFE3-RCC tumor-derived cell lines identified five classes of agents with potential pharmacological efficacy, including inhibitors of phosphoinositide-3-kinase (PI3K) and mechanistic target of rapamycin (mTOR), and several additional agents, including the transcription inhibitor Mithramycin A. Upregulation of the cell surface marker GPNMB, a specific MiT transcriptional target, was confirmed in TFE3-RCC and evaluated as a therapeutic target using the GPNMB-targeted antibody-drug conjugate CDX-011. […] The results of the high-throughput drug screen and validation studies in TFE3-RCC tumor-derived cell lines have provided in vitro and in vivo preclinical data supporting the efficacy of the PI3K/mTOR inhibitor.
SEQUENCE No. (e.g., 1, 2, 3, etc.); […] (e.g., Cells, Incubation, Reagent, etc.); VALUE; DESCRIPTION.
1; Cells; 3 uL; white, solid-bottom Grenier assay plate.
2; Compounds; 23 nL; Kalypsis pin-tool (Wako USA).
3; Incubation; 48 hr; 37 C, 5% CO2, 95% humidity.
4; Reagent; 3 uL; CellTiter-Glo reagent (Promega).
5; Incubation; 15 min; room temperature.
6; Detection; Luminescence; ViewLux plate reader (PerkinElmer).
NOTES (numbers refer to Sequence numbers above)
1. Quantitative high-throughput screening (qHTS) of 1912 pharmacologically defined small molecule compounds was conducted on three TFE3-fusion cell lines bearing three different fusion partners (UOK109, UOK124, UOK145). Briefly, 500 cells in complete growth media were plated into white, solid-bottom, 1536-well tissue culture treated plates (Grenier Cat. 789173-F) using a Multidrop Combi cassette dispenser.
2. Twenty-three nanoliter of 1912 pharmacologically defined small molecule compounds of the NCATS Mechanism Interrogation PlatE (MIPE) version 4.0 were added to each assay plate using a Pintool Dispenser (Wako) equipped with 1536 pin head.
3. Plates were covered with stainless steel gasketed lids and incubated for 48 hours at standard cell culture conditions.
4. Viability was assessed by adding 3uL of CellTiter-Glo detection reagent (Promega).
5. Plates were covered with gasket lids and incubated for 15 minutes at room temperature.
6. Luminescence was measured on a ViewLux plate reader (PerkinElmer). Post-screen data processing used DMSO controls as 100% viability and empty wells as 0% viability and dose response curve fitting was done for all 11 concentrations for each compound.

[1] = TFE3-RCC UOK109 viability, measured here: UOK109 Z-AUC
[2] = TFE3-RCC viability, measured here: UOK124 Z-AUC
[3] = TFE3-RCC viability, measured here: UOK145 Z-AUC
Potency is read from the fitted curve at half-maximal effect.

SMILES: CCN(CC)CCNC(=O)c1c(C)[nH]c(C=C2C(=O)Nc3ccc(F)cc32)c1C
- Potency (TFE3-RCC UOK109 viability): 34 µM (active)
- z-score [1]: -1.15
- z-score [2]: -1.68
- z-score [3]: -1.38

SMILES: O=C1NC(=O)C(=Cc2ccc3nccc(-c4ccncc4)c3c2)S1
- Potency (TFE3-RCC UOK109 viability): 0.833 µM (active)
- z-score [1]: -1.04
- z-score [2]: -1.39
- z-score [3]: -1.83

SMILES: COc1cc2c(Nc3ccc(Cl)c(Cl)c3F)ncnc2cc1OCC1C[C@@H]2CN(C)C[C@H]2C1
- Potency (TFE3-RCC UOK109 viability): 9.35 µM (active)
- z-score [1]: -3.52
- z-score [2]: -1.85
- z-score [3]: -1.7

SMILES: COC[C@H](NC(=O)c1cnc(C)s1)C(=O)N[C@@H](COC)C(=O)N[C@@H](Cc1ccccc1)C(=O)[C@@]1(C)CO1
- Potency (TFE3-RCC UOK109 viability): 3.72 µM (active)
- z-score [1]: -1.27
- z-score [2]: -0.856
- z-score [3]: -2.57

SMILES: COc1cc([C@@H]2c3cc4c(cc3[C@H](O)[C@H]3COC(=O)[C@@H]23)OCO4)cc(OC)c1OC
- Potency (TFE3-RCC UOK109 viability): 0.0833 µM (active)
- z-score [1]: -1.41
- z-score [2]: -1.77
- z-score [3]: -1.2

SMILES: C[C@H](CCC(=O)O)[C@H]1CC[C@H]2[C@@H]3[C@H](O)C[C@@H]4C[C@H](O)CC[C@]4(C)[C@@H]3CC[C@]12C
- z-score [1]: 0.305
- z-score [2]: 0.277
- z-score [3]: 0.171

SMILES: CCCc1nc(C(C)(C)O)c(C(=O)O)n1Cc1ccc(-c2ccccc2-c2nn[nH]n2)cc1
- z-score [1]: 1.09
- z-score [2]: 0.526
- z-score [3]: 0.646

SMILES: CCCCCCCN(CC)CCCC(O)c1ccc(NS(C)(=O)=O)cc1 (stereo unspecified)
- z-score [1]: 0.349
- z-score [2]: -0.246
- z-score [3]: 0.649

SMILES: CC(Cc1ccc(O)c(O)c1)(NN)C(=O)O (stereo unspecified)
- z-score [1]: 0.533
- z-score [2]: 0.304
- z-score [3]: 0.315

SMILES: Cc1ccccc1C(=O)Nc1ccc(C(=O)N2CCCC(O)c3cc(Cl)ccc32)c(C)c1 (stereo unspecified)
- z-score [1]: -0.031
- z-score [2]: 0.501
- z-score [3]: 0.525

SMILES: CC(C)(O)[C@H]1CC[C@@](C)([C@H]2[C@@H](O)C[C@@]3(C)[C@@H]4C[C@H](O[C@@H]5O[C@H](CO)[C@@H](O)[C@H](O)[C@@H]5O)[C@H]5C(C)(C)[C@@H](O[C@@H]6OC[C@@H](O)[C@H](O)[C@@H]6O)CC[C@@]56C[C@@]46CC[C@]23C)O1
- z-score [1]: 0.913
- z-score [2]: 0.41
- z-score [3]: 0.699

SMILES: C[C@]12C=CC(=O)N[C@@H]1CC[C@H]1[C@H]3CC[C@@H](C(=O)Nc4cc(C(F)(F)F)ccc4C(F)(F)F)[C@@]3(C)CC[C@@H]12
- z-score [1]: 0.94
- z-score [2]: 0.86
- z-score [3]: 0.116
